Source: PubChem (National Center for Advancing Translational Sciences (NCATS))
SW480 rereplic: induces DNA re-replication in SW480 colon adenocarcinoma cells. 1.8% of 340,000 active. SW480 DNA re-replication, Hoechst DNA content imaging, 48 h. AID 624297. Potency, µM (doses to about 46.1 µM), inactives show at the top dose re-replication activation, usual class: activators; further: % of control where 0% means no effect; nearly all actives have a fitted effect of over 55% in size
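Compounds, transferred as 23 nL by pin tool, were incubated with cells for 48 hr; DNA content per nucleus was then quantified by Hoechst staining and fluorescence plate imaging.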
ELG1 repair inh: ELG1-dependent DNA repair inhibition; Potency, µM (highest dose often 46.1 µM), inactives show at the highest dose activity change, negative = inhibition, usual class: inhibitors; AID 504467; HEK293T ELG1-luciferase reporter, luminescence, 16 h; DNA damage induced by 5-fluorouridine; 2.3% of 330,000 active; further: on the % scale 0 is the no-effect control and ±100 the full control effect; nearly all actives have a fitted effect of over 55% in size
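In this reporter screen, reduction of luminescence relative to DMSO vehicle indicated activity. Compounds and 5-fluorouridine were added together to 2,000 cells per well, incubated for 16 hr at 37 °C, then developed with ONE-Glo.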
MCF10A rereplic: induces DNA re-replication in MCF 10a normal breast cells | MCF 10A DNA re-replication, Hoechst nuclear intensity, 48 h | Potency, µM (doses to about 46.1 µM), without a hit: top-dose activity, positive = re-replication, hits mostly activators | AID 624296 | 2.9% of 350,000 active; further: % of control where 0% means no effect; nearly all actives have a fitted effect of over 50% in size
RORgamma inh: blocks mouse ROR gamma transcriptional activity; Potency, µM (highest dose often 53.6 µM), for inactives: at the top dose activity change, negative = inhibition, usual class: inhibitors; P51450; 5.4% of 310,000 active; Drosophila S2 Gal4-RORgamma UAS-luciferase reporter, 20 h; further: on the % scale 0 is the no-effect control and ±100 the full control effect; nearly all actives have a fitted effect of over 60% in size
Target sequence (P51450 whole entry, looked up, the tested form may be a part): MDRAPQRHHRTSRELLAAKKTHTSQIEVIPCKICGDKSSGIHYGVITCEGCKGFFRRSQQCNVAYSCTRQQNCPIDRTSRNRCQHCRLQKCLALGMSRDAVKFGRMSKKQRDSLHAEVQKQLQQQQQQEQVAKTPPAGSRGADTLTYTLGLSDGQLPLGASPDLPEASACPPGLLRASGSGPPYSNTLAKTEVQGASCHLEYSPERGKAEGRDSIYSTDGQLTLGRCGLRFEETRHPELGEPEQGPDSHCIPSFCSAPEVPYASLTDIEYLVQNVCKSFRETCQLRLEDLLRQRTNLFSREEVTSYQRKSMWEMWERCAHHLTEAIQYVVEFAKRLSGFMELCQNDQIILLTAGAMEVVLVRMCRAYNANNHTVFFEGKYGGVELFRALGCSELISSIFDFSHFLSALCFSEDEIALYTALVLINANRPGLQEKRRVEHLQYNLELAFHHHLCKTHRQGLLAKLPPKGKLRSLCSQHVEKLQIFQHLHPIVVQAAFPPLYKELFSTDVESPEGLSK
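Stably transfected Drosophila Schneider cells are the test system, with ROR gamma fused to Gal4 and luciferase under UAS control; luminescence is read after 20 hr of 700 uM copper sulfate induction at ambient temperature.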
VP16 counter: counter-screen for ROR gamma inhibitors: Gal4-VP16 reporter; Drosophila S2 Gal4-VP16 UAS-luciferase, luminescence, 20 h; Potency, µM (doses to about 53.6 µM), inactives show at the top dose activity, negative = inhibition, most hits filed as inhibitors; 3.5% of 310,000 active;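 further: Gal4-VP16 expression switched on by copper sulfate through the metallothionein promoter; on the % scale 0 is the no-effect control and ±100 the full control effect; nearly all actives have a fitted effect of over 50% in size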
Numbers without * were called inactive; [ ] = another dose, or the depositor's remark. Most compounds without a hit are left out; they make up all but 10% or so of the library. The call rests on the fitted dose curve; in most records, active means well fitted curve in the direction sought with a large enough effect; inconclusive means small, poorly fitted or top-dose-only effect, or another doubt; inactive means no such curve, though single readings can be large; an effect the other way counts as inactive or inconclusive. Potency means the concentration at half of the fitted maximal effect.

What do the screens show for `Cc1cc(C)nc(NC(=O)c2ccc(Cl)cc2Cl)n1`?
SW480 rereplic: -5%; ELG1 repair inh: 3%; MCF10A rereplic: -2%; RORgamma inh: 1%; VP16 counter: 10%

Results for COc1ccccc1N1CCN(C2CCCN(C(=O)c3snnc3C)C2)CC1 (configuration not stated) ?
SW480 rereplic: -21%; ELG1 repair inh: 7%; MCF10A rereplic: -4%; RORgamma inh: -27%; VP16 counter: -6%

What do the screens show for `CC(C)COc1ccc(C(=O)Nc2ccc(SC(F)F)cc2)cc1`?
SW480 rereplic: 16%; ELG1 repair inh: inconclusive; MCF10A rereplic: 8%; RORgamma inh: inconclusive; VP16 counter: 25%

How did NS(=O)(=O)c1ccc(CCNC(=O)C2CCN(S(=O)(=O)c3cnc[nH]3)CC2)cc1 do in these assays?
SW480 rereplic: inconclusive; ELG1 repair inh: inconclusive; MCF10A rereplic: 21µM*; RORgamma inh: -16%; VP16 counter: -4%

What do the screens show for `O=C(Cc1ccccc1)N/N=C/c1cc(Br)cs1`?
SW480 rereplic: 7%; ELG1 repair inh: inconclusive; MCF10A rereplic: 0%; RORgamma inh: 0%; VP16 counter: -27%

Results for COc1cccc(N2CC(NS(=O)(=O)c3ccc4ccccc4c3)CC2=O)c1 (configuration not stated) ?
SW480 rereplic: 43%; ELG1 repair inh: -3%; MCF10A rereplic: -28%

Results for N#C/C(=C(/O)c1ccc(Cl)c([N+](=O)[O-])c1)c1nc2ccccc2[nH]1 ?
SW480 rereplic: 12%; ELG1 repair inh: 8.2µM*; MCF10A rereplic: -8%; RORgamma inh: 13µM*; VP16 counter: inconclusive

How did COc1ccc2cc1Oc1cc3c(cc1OC)CC[N+](C)(C)C3Cc1ccc(cc1)Oc1c(OC)c(OC)cc3c1C(C2)[N+](C)(C)CC3 (configuration not stated) do in these assays?
SW480 rereplic: 0%; MCF10A rereplic: 2%; RORgamma inh: 4%; VP16 counter: -5%

Results for O=C1CCNCCN1[C@H](CO)c1ccccc1 ?
SW480 rereplic: 0%; ELG1 repair inh: 8%; MCF10A rereplic: 5%; RORgamma inh: -8%; VP16 counter: 4%

How did Cc1ccc(C(=O)Nc2ncc(Cc3ccc(SC(F)F)cc3)s2)cc1 do in these assays?
SW480 rereplic: 0.73µM*; ELG1 repair inh: inconclusive; MCF10A rereplic: inconclusive; RORgamma inh: 13µM*; VP16 counter: inconclusive

What do the screens show for `CC1(C)Cc2c(sc3ncnc(NNC(=S)NCc4ccccc4)c23)CO1`?
SW480 rereplic: 3.7µM*; ELG1 repair inh: -30%; MCF10A rereplic: 3.3µM*; RORgamma inh: 2.2µM*; VP16 counter: 3.2µM*

Results for COc1ccc(OC)c(/C=N/NC(=O)c2cc3c(OC)cc(OC)cc3[nH]2)c1 ?
SW480 rereplic: 5%; ELG1 repair inh: 21µM*; MCF10A rereplic: inconclusive; RORgamma inh: 13%; VP16 counter: -10%

Results for Cc1ccc(C(=O)C=Cc2cccc(C)c2)cc1 ?
SW480 rereplic: inconclusive; MCF10A rereplic: 18µM*

Results for CC(C)Oc1ccc(CCN=C(N)N=C(N)N)cc1Cl ?
SW480 rereplic: -44%; ELG1 repair inh: inconclusive; MCF10A rereplic: 10%; RORgamma inh: inconclusive; VP16 counter: 27%

Results for COc1ccc(O)c(/C=N/NC(=O)c2cccc(N3CCCC3=O)c2)c1 ?
SW480 rereplic: inconclusive; ELG1 repair inh: -25%; MCF10A rereplic: 3%; RORgamma inh: 3.5µM*; VP16 counter: 3.5µM*

What do the screens show for `NC(=O)c1ccccc1N/C=C/C(=O)c1ccco1`?
SW480 rereplic: -2%[9.22 µM]; ELG1 repair inh: inconclusive; MCF10A rereplic: -2%; RORgamma inh: -20%; VP16 counter: -9%

How did CCN1CC2=C(OC(N)=C(C#N)C2c2cccs2)/C(=C/c2cccs2)C1 (configuration not stated) do in these assays?
SW480 rereplic: inconclusive; ELG1 repair inh: 16µM*; MCF10A rereplic: inconclusive; RORgamma inh: 13%; VP16 counter: 12%

How did O=C(c1cnc2ccc3ccccc3c2c1)c1cc(F)ccc1O do in these assays?
SW480 rereplic: 3.7µM*; ELG1 repair inh: 18%; MCF10A rereplic: inconclusive; RORgamma inh: -43%; VP16 counter: -13%

What do the screens show for `Cc1cc(C)cc(S(=O)(=O)c2cn(C)c3cc(N4CCN(C)CC4)c(F)cc3c2=O)c1`?
SW480 rereplic: -10%; ELG1 repair inh: -3%; MCF10A rereplic: 23µM*; RORgamma inh: -7%; VP16 counter: -5%

Results for Cc1cccc(OCc2nc(-c3ccc(Br)o3)no2)c1 ?
SW480 rereplic: -11%[1.84 µM]; ELG1 repair inh: inconclusive; MCF10A rereplic: -1%; RORgamma inh: 25%; VP16 counter: -6%

What do the screens show for `COc1cccc(/C=N/NC(=O)CC(C)O)c1OC/C=C/c1ccccc1` (configuration not stated)?
SW480 rereplic: inconclusive; ELG1 repair inh: -24%; MCF10A rereplic: -2%; RORgamma inh: 11µM*; VP16 counter: 16µM*

Results for C=CCn1c(-c2ccc3ncccc3c2)n[nH]c1=S ?
SW480 rereplic: inconclusive; ELG1 repair inh: 7%; MCF10A rereplic: 5%; RORgamma inh: inconclusive; VP16 counter: inconclusive

Results for CCOc1ccc2nc(NC(=O)c3ccccn3)sc2c1 ?
SW480 rereplic: inconclusive; ELG1 repair inh: inconclusive; MCF10A rereplic: inconclusive; RORgamma inh: 0.71µM*; VP16 counter: 2.8µM*

Results for CC1(C)Cc2cccc(OCC(=O)OCc3nnc(-c4ccc([N+](=O)[O-])cc4)o3)c2O1 ?
SW480 rereplic: -11%; ELG1 repair inh: 17%; MCF10A rereplic: 20%

Results for Cc1csc(NC(=O)c2cc(C)nc3ccccc23)n1 ?
SW480 rereplic: -7%; ELG1 repair inh: -5%; MCF10A rereplic: -1%; RORgamma inh: 11µM*; VP16 counter: -13%

What do the screens show for `COCc1n[nH]c(=S)n1-c1ccccc1`?
SW480 rereplic: 2%; ELG1 repair inh: 8%; MCF10A rereplic: 1%; RORgamma inh: -11%; VP16 counter: 1%

How did COc1cc(OC)c(NS(=O)(=O)c2cc(C(=O)OC(C)C(=O)NC3CC3)c(Cl)cc2Cl)cc1Cl (configuration not stated) do in these assays?
SW480 rereplic: 1%; ELG1 repair inh: inconclusive; MCF10A rereplic: inconclusive; RORgamma inh: inconclusive; VP16 counter: -18%

How did COc1cnc(-c2ccccc2)nc1Sc1ccccc1 do in these assays?
SW480 rereplic: 19%; ELG1 repair inh: inconclusive; MCF10A rereplic: -3%; RORgamma inh: inconclusive; VP16 counter: 0%
